What all share (test): NCI-60 one-dose screen, 48 h (100 = growth as untreated, 0 = no growth, -100 = all killed)
Settings in all cases: 10 µM unless noted

In assay [1] the test system is T-47D breast.
Assay [2] relates to BT-549 breast.
The test system of assay [3] is MDA-MB-435 melanoma.
The subject of assay [4] is SW-620 colon.
The test system of assay [5] is HCT-116 colon.
Assay [6] relates to HCC-2998 colon.
The subject of assay [7] is KM12 colon.
For assay [8], the system named is MCF7 breast.

For 17 compounds, growth results are on record in PubChem BioAssay (NCI).

Each structure is given as a SMILES string. About 83,000 compounds went through this panel and 20% of them were active in at least one assay; those are over-represented in the sample as a whole.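 How to read the values: 0–100, growth inhibition (40 = 60% inhibited); 0, no net growth; -100 to 0, cell death (-40 = 40% of starting cells died; -100 = all dead).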 A number with no mark means an inactive call. Activity calls are given as the source filed them. The calls were made as follows: active = growth percent below 10; inactive = the rest.

Consider `CCSc1nnc(NC(=O)COc2ccc(Cl)cc2C)s1`, for which the growth in assay [1] is 96%; in assay [2] it was 110%; in assay [3] it was 84%; in assay [4], 102%; in assay [5] it was 103%; in assay [6], 131%. Besides, the growth in assay [7] was 109%.
In the case of `CCOC(=O)[C@H](CSSc1ncnc2cc[nH]c12)NC(=O)[C@@H](C)c1ccc2cc(OC)ccc2c1`, the growth in assay [1] was 23.3%; in assay [2] it was 46.3%; in assay [3], 24.4%; in assay [4], 19.3%; in assay [8], 8.81% (active); in assay [6] it was 25.4%. Also, the growth in assay [7] was 23.5%.
Turning to `C=C1C(=O)O[C@H]2[C@H]1CC/C(Cn1cc(-c3ccc(N)cc3)nn1)=C\CC[C@@]1(C)O[C@@H]21`, the growth is -40.4% (active) in assay [1]; -43.3% (active) in assay [2]; -7.57% (active) in assay [3]; -44.8% (active) in assay [4]; 2.62% (active) in assay [8]; 50.8% in assay [6]. For the same compound, the growth in assay [7] was 51.5%.
On to `CCN(C(=O)c1cc2ncccc2[nH]1)[C@H]1CCC[C@@H](NCc2cccc(F)c2)C1`, for which the growth in assay [1] was 78.1%; in assay [2], 104%; in assay [3] it was 97.4%; in assay [4] it was 98.5%; in assay [5] it was 111%; in assay [6], 91.6%. Further, the growth in assay [7] was 97.3%.
As to `CC1CCc2c(sc(NC(=O)CSc3nnc4ccccn34)c2C(N)=O)C1` (centres undefined), the growth in assay [1] is 105%; in assay [2], 142%; in assay [3], 99%; in assay [4] it was 109%; in assay [8] it was 96%; in assay [6], 105%. In addition, in assay [7], the growth was 108%.
For `CN(C)c1ncc(-c2ccc(C(F)(F)F)cc2)c(NC2CCCCCC2)n1`, the growth in assay [1] is 35.1%; in assay [2] it was 90.3%; in assay [3], 65.4%; in assay [4], 58.1%; in assay [5], 44.1%; in assay [6], 72.2%. Besides, the growth in assay [7] was 54.4%.
On to `Cc1cccc2cc(/C=C/C(=O)/C=C/c3ccc(Cl)cc3)c(=O)[nH]c12`, for which the growth in assay [1] is 41.6%; in assay [2], 7.28% (active); in assay [3], -32.7% (active); in assay [4] it was 8.48% (active); in assay [5], -52.7% (active); in assay [6] it was -4.78% (active). The growth in assay [7] is 8.42% (active).
`Cc1sc2nc(CSc3nnc(-c4ccco4)o3)[nH]c(=O)c2c1C`: the growth was 95.4% in assay [1]; 102% in assay [2]; 105% in assay [3]; 101% in assay [4]; 115% in assay [5]; 124% in assay [6]. In assay [7], the growth was 118%.
Turning to `O=C1N=C(c2c(-c3[nH]c(=O)c4ccc(Br)cc4c3O)c(O)c3ccccc3c2O)C(=O)c2cc(Br)ccc21`, the growth in assay [1] was -34.2% (active); in assay [2], -25.4% (active); in assay [3], -63.4% (active); in assay [4] it was -70.7% (active); in assay [5], -21.7% (active); in assay [6] it was -44.3% (active). In assay [7], the growth is -53.2% (active).
Regarding `CCCCCCCN(CCCCCCC)C(=N)c1ccc(OC)c2ccccc12`, the growth in assay [1] was -72.9% (active); in assay [2], -7.55% (active); in assay [3] it was -98.7% (active); in assay [4], -89.1% (active); in assay [5], -86.7% (active); in assay [6], -92.5% (active). Further, the growth in assay [7] was -84.3% (active).
Take `COc1ccc(-c2cn[nH]c2-c2cc(OC)c3c(c2)OCCO3)cc1`: the growth was 49.5% in assay [1]; 53.3% in assay [2]; 25.5% in assay [4]; 19.6% in assay [8]; 10.5% in assay [5]; 25.3% in assay [6]. Besides, in assay [7], the growth is 3.46% (active).
For `O=C(c1ccncc1)N1N=C(c2ccc(Cl)cc2)CC1c1c[nH]c2ccccc12` (centres undefined), the growth is 74.8% in assay [1]; 92.8% in assay [2]; 99.9% in assay [3]; 96% in assay [4]; 94.3% in assay [5]; 105% in assay [6]. The growth in assay [7] is 96.8%.
As for `CC(Br)C(OC(=O)c1ccccc1Cl)c1cc2c(cc1Br)OCO2` (centres undefined), the growth is 74.9% in assay [1]; 109% in assay [2]; 75.3% in assay [3]; 84.6% in assay [4]; 66.6% in assay [5]; 90.7% in assay [6]. For the same compound, the growth in assay [7] was 89%.
On to `CCC(=O)Oc1cc(/C=C/C(=O)O[C@H]2C[C@H]3CN4CCc5c([nH]c6cc(OC)ccc56)[C@@H]4C[C@@H]3[C@@H](C(=O)OC)[C@@H]2OC)ccc1OC`, for which the growth was 60.6% in assay [1]; 67.1% in assay [3]; 83% in assay [4]; 48.2% in assay [8]; 53.3% in assay [5]; 115% in assay [6]. In assay [7], the growth is 95.3%.
With `COc1ccc(/C=C/C(=O)c2cccc(B(O)O)c2)cc1O`, the growth in assay [1] is 32.4%; in assay [2], 13.9%; in assay [4] it was 9.61% (active); in assay [8], 24.3%; in assay [5], 3.16% (active); in assay [6], 54.3%. Further, in assay [7], the growth was 3.44% (active).
In the case of `CC[C@]1(O)C[C@@H]2CN(Cc3c([nH]c4ccccc34)[C@@](C(=O)OC)(c3cc4c(cc3OC)N(C)[C@H]3[C@@](O)(C(=O)OC)[C@H](OC(C)=O)[C@]5(CC)[C@@H]6C[C@@H]6CN6CC[C@]43[C@@H]65)C2)C1`, the growth was 83.3% in assay [1]; -23.1% (active) in assay [2]; -40% (active) in assay [3]; 20.6% in assay [4]; 2.43% (active) in assay [5]; 7.42% (active) in assay [6]. Besides, in assay [7], the growth is -9.75% (active).
Turning to `COc1ccc(NC(=S)/N=c2\oc3c(OC)cccc3cc2-c2cc3ccccc3[nH]2)cc1`, the growth in assay [2] is 90.4%; in assay [3], 77.2%; in assay [4], 84.3%; in assay [8], 81%; in assay [5], 64.7%; in assay [6], 101%. Also, the growth in assay [7] was 73.2%.
